Experimental data as given in PubChem BioAssay (NCI).
About 79,000 compounds went through this panel and 15% of them were active in at least one assay; those are over-represented in the sample as a whole. Values without a mark were called inactive. Calls of active or inactive are those of the source. No stated cut-off is given here; in the data, active means growth inhibition above about 70%; inactive means the rest.

Columns and labels:
[1] = NCI Yeast Anticancer Drug Screen. Data for the rad50 strain (AID 155);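 further: 0% = growth of vehicle-only cultures of the same strain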; conditions: S. cerevisiae rad50 strain growth inhibition; at 50.0 µM; hits give high values
Summary of the method: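 A DNA repair-deficient yeast mutant serves as the test organism; compound-induced growth inhibition is calculated against vehicle-treated cells.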

[2] = NCI Yeast Anticancer Drug Screen. Data for the mec2-1 strain (AID 157); conditions: S. cerevisiae mec2-1 strain, at 50.0 µM, hits give high values
Summary of the method: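 Mutant yeast (mec2-1) grown with compound; growth inhibition relative to vehicle control reported.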

[3] = NCI Yeast Anticancer Drug Screen. Data for the sgs1 mgt1 strain (AID 161);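 further: 0% = growth of cultures given vehicle only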; conditions: S. cerevisiae sgs1 mgt1 strain, at 50.0 µM, hits give high values
Summary of the method: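 Compounds are added to genetically altered yeast, and growth is compared with cultures given vehicle alone to give percent inhibition.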

[4] = NCI Yeast Anticancer Drug Screen. Data for the cln2 rad14 strain (AID 165);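 further: 0% = growth equal to vehicle treated cultures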; conditions: S. cerevisiae cln2 rad14 strain, at 50.0 µM, hits give high values
Summary of the method: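 Readout is yeast growth inhibition versus vehicle-treated controls, using a strain with cln2 and rad14 alterations exposed to compound.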

[5] = NCI Yeast Anticancer Drug Screen. Data for the bub3 strain (AID 167); conditions: S. cerevisiae bub3 mutant strain, at 50.0 µM, hits give high values
Summary of the method: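 Inhibition values come from growth of compound-treated mutant yeast normalised to vehicle-treated controls.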

[6] = NCI Yeast Anticancer Drug Screen. Data for the mlh1 rad18 strain (AID 175); conditions: S. cerevisiae mlh1 rad18 strain growth inhibition; at 50.0 µM; hits give high values
Summary of the method: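 Genetically defined yeast (DNA repair-deficient) exposed to compounds; growth inhibition determined relative to vehicle.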

| Compound | growth inhibition [1] | growth inhibition [2] | growth inhibition [3] | growth inhibition [4] | growth inhibition [5] | growth inhibition [6] |
| --- | --- | --- | --- | --- | --- | --- |
| O=[N+]([O-])c1ccc(N/N=C/c2ccccc2Cl)c([N+](=O)[O-])c1 | 15.3% | -9.55% | -1.15% | -22.4% | 9.75% | 27.3% |
| CC12CCC(CC1=O)C2(C)CCC(N)=O (configuration not stated) | -1.55% | -12% | 18.2% | -11.7% | -17.9% | -8.8% |
| C(=N\OCc1ccccc1)/c1ncccc1C1OCCO1 | -10.6% | -23.1% | -0.5% | 20.2% | -5.8% | -8.75% |
| CN(N)c1cc(=O)n(C)c(=O)n1C | -1.35% | -1.2% | -10.7% | -45.1% | -3.05% | 15.6% |
| Clc1cccc(NCNC2Nc3ccccc3N2)c1 | 39% | 20% | 6.6% | -14.3% | 18.1% | 27.9% |
| NC(Cc1c(F)c(F)c(F)c(F)c1F)C(=O)O (configuration not stated) | -2.6% | 2.95% | 11.2% | -11.3% | -12.1% | -7.4% |
| Cc1ccc(C(C)C)cc1NC(=O)/C=C/c1ccccc1 | 10.2% | 36% | 36.6% | -15.2% | 23.9% | 55% |
| Cn1c(=O)n(CCn2c(=O)n(C)c3ccccc32)c2ccccc21 | -1.6% | 14% | -3.15% | 3.55% | 4.5% | -3.8% |
| C=C(C)[C@H]1C[C@@H](O)[C@H]2O[C@@]2(C)C1 | -8.05% | -8.35% | -25.9% | -13.8% | 0.8% | -2.85% |
| C=CCC(C#N)C1=CCCCC1 (configuration not stated) | -6.85% | -26.6% | -12.4% | -4.3% | -23.6% | -5.75% |
| Cc1cc(C)c(C(=O)CSC(=N)N)c(C)c1 | -4.45% | 11.3% | 7.5% | -6.6% | 9.55% | 2.4% |
| COc1ccc(-c2nc(SCc3ccc(Cl)cc3)[nH]c(=O)c2CCO)cc1 | 32.3% | -7.75% | -4.45% | 3.15% | -3.45% | 10.4% |
| COc1cc2c3cc1Oc1c(O)c(OC)cc4c1C(Cc1ccc(O)c(c1)Oc1ccc(cc1)CC3N(C)CC2)N(C)CC4 (configuration not stated) | -22.1% | -47.2% | -33.6% | -5.4% | -24.5% | -13% |
| Cc1cc(OC(=O)c2ccccc2)c(C)c(C)c1OC(=O)c1ccccc1 | 6.15% | -7.95% | 15.2% | 9.2% | 8.4% | 21.1% |
| Cc1ccc(C)c(NC(=O)Oc2cc(C)c(Cl)cc2C(C)C)c1 | 85.8% (active) | 99.2% (active) | 98.5% (active) | 72.8% (active) | 98.5% (active) | 98.8% (active) |
| COc1ccc2nccc(NCCCN3CCN(CCCNc4ccnc5ccc(OC)cc45)CC3)c2c1 | 15.8% | 1% | 32.8% | -6.2% | 48.5% | -26.9% |
| COc1cc(C=C(c2ccc(N(C)C)cc2)c2ccc(N(C)C)cc2)c2ccccc2c1OC | 22.9% | 14.5% | 3.15% | 27.3% | -12.8% | -42.5% |
| O=C(Nc1cccc(Cl)c1)Oc1ccccc1 | 17.6% | 4.45% | -4.3% | 16.4% | 15.3% | 8.2% |
| O=C(O)/C=C/C(=O)Nc1ccc(C(=O)O)cc1 | 22.9% | -27.3% | 10.2% | 7.6% | -20.9% | -3.7% |

| Compound | growth inhibition [1] | growth inhibition [2] | growth inhibition [3] | growth inhibition [4] | growth inhibition [5] | growth inhibition [6] |
| --- | --- | --- | --- | --- | --- | --- |
| CN(C)C=NCC(O)c1ccccc1 (configuration not stated) | 13.3% | 15% | 0% | -3% | -21.2% | -22.1% |
| Fc1c(F)c(F)c(Nc2c(F)c(F)c3c(F)c(F)c(F)c(F)c3c2F)c(F)c1F | 1.15% | 49.7% | -16.3% | -62.9% | 2.9% | 0.95% |
| CCOc1cccc(OCC)c1C | -4.55% | -17.4% | -2.55% | 11.3% | -9% | 14.9% |
| COc1ccc(-c2cc(=O)c3c(O)c(OC)c(O)c(OC)c3o2)cc1OC | -0.4% | -37.5% | 5.1% | 5.15% | 29.7% | 20% |
| CCOC(=O)C(NC(=O)OC(C)(C)C)C(=O)OCC | -43.2% | -90.8% | -33.1% | -28.9% | 2.6% | -27.4% |
| CC(=O)c1ccc(C(C)=O)c(OCc2ccccc2)c1 | -4.45% | -12.4% | -8.25% | -27.9% | -5.95% | -5.05% |
| CCOC(=O)c1c(C)c2c(n1Cc1ccccc1)CCCC2=O | 15.5% | 11.4% | 38.5% | 12.7% | 23.9% | 19.4% |
| CC(=O)c1nc(C#N)c(N)o1 | 1.9% | -3.55% | -17.7% | 20.8% | -20.2% | -23.4% |
| Cc1ccc(S(=O)(=O)N=Nc2c(O)[nH]c3c(Cl)cc(Cl)cc23)cc1 | -11.8% | -18.8% | 4.65% | -1.2% | -22.4% | 23.2% |
| CC[N+](C)(CC)c1ccccc1 | -4.35% | -54.3% | -18.6% | 0.3% | -33.5% | 1.1% |
| CC12CCC[C@@](C)(C(=O)OC3OC(CO)C(O)C(O)C3O)[C@H]1CCC13CC4CC(OC4(CO)[C@H]1O)[C@@H]23 (some centres not stated) | -8.45% | -26.1% | -20.9% | -18.8% | -20.7% | -17.9% |
| O=C(COc1ccc(Cl)cc1Cl)Nc1ccc2ccccc2c1S(=O)(=O)O | 6.45% | 2.2% | 12.5% | -5.95% | 8.4% | 3.6% |
| CC(C)=Cc1cc(-c2cc(C=C(C)C)[nH]n2)n[nH]1 | -35.4% | -2% | -20.4% | -24.6% | -9.2% | -11.9% |
| O=C1CC(=C=Nc2ccccc2)C(=O)N1c1ccccc1 | 3.6% | 3.85% | 1.7% | -33.5% | -2.2% | 19.8% |
| O=C1c2ccccc2CC12CCC1(CC2)OCCO1 | -14% | -1% | 3.55% | 26.6% | -12.5% | -23.6% |
| O=C1c2c(O)cccc2C(C(=O)CCCC(=O)C2c3cccc(O)c3C(=O)c3c(O)cccc32)c2cccc(O)c21 | -1.55% | 13.2% | 3.25% | 19.9% | -15.8% | -0.85% |
| CN(C(=O)CCC(=O)O)c1ccccc1C(=O)O | 0.2% | -2.35% | 11% | -5.75% | 0.85% | -15.9% |
| CCOc1cc2c(cc1C(CC)c1ccccc1)OCO2 (configuration not stated) | 6.75% | 12.6% | 9.75% | 3% | 17.6% | 14.7% |
